# Laboratory results reported in the antibiotic and cytotoxicity screens of Wong et al. (2023).
# The campaign covered roughly 39,000 compounds. About 1,500 (3.8%) were called active. Shown is part of a subset that was picked to be rich in actives.
# System: HSkMC (human skeletal muscle cells)
# Test: cytotoxicity call (relative viability < 0.9)
# Conditions: 10 µM
row,Structure (SMILES),cytotoxicity call
1,COc1ccc(NC(=O)Nc2cccc3c2O[C@@H](CN(C)Cc2ccc(Oc4ccccc4)cc2)[C@@H](C)CN([C@H](C)CO)C3=O)cc1,active
2,C[C@H](CO)N1C[C@H](C)[C@@H](CN(C)C(=O)Nc2cccc3ccccc23)Oc2ccc(NS(=O)(=O)c3ccc(F)cc3)cc2CC1=O,inactive
3,COc1ccc(C#Cc2ccc([C@@H]3[C@@H](CO)N4CCCCN(S(=O)(=O)c5cn(C)cn5)C[C@@H]34)cc2)cc1,active
4,Cc1ccc(S(=O)(=O)N(C)C[C@H]2Oc3ccc(NC(=O)Cn4cnnn4)cc3CC(=O)N([C@H](C)CO)C[C@@H]2C)cc1,inactive
5,C[C@@H]1CN([C@@H](C)CO)C(=O)Cc2cc(NC(=O)Nc3ccccc3)ccc2O[C@H]1CN(C)Cc1ccc(Oc2ccccc2)cc1,inactive
6,CCCC(=O)Nc1ccc2c(c1)C(=O)N(C)C[C@@H](OC)[C@@H](C)CN(Cc1ccc(-c3ccccn3)cc1)[C@@H](C)CO2,inactive
7,C[C@@H]1CCCCO[C@H](CN(C)CC2CCCCC2)[C@H](C)CN([C@@H](C)CO)C(=O)c2cc(NS(=O)(=O)c3ccc(Cl)cc3)ccc2O1,active
8,C[C@H](CO)N1C[C@H](C)[C@H](CN(C)C(=O)Nc2ccc(F)cc2)Oc2ccc(NS(=O)(=O)c3cn(C)cn3)cc2CC1=O,inactive
9,C[C@H](CO)N1C[C@H](C)[C@H](CN(C)Cc2ccc(C(F)(F)F)cc2)OCCCC[C@H](C)Oc2ccc(NC(=O)Nc3ccc(C(F)(F)F)cc3)cc2C1=O,inactive
10,Cc1ccc(S(=O)(=O)Nc2ccc3c(c2)C(=O)N([C@H](C)CO)C[C@@H](C)[C@@H](CN(C)Cc2ccc(-c4ccccc4)cc2)O3)cc1,active
11,Cc1cc(C(=O)Nc2cccc3c2O[C@H](CN(C)S(=O)(=O)c2cccs2)[C@H](C)CN([C@H](C)CO)C3=O)n(C)n1,inactive
12,C=CCC[C@@H](Cc1ccc(F)cc1)C(=O)OC[C@@H](Cc1ccccc1)NC(=O)[C@H](CC=C)CC(=O)N(CCO)Cc1ccccc1,inactive
13,C[C@@H]1CN([C@@H](C)CO)C(=O)CCCn2cc(nn2)CO[C@@H]1CN(C)C(=O)Nc1cccc(C(F)(F)F)c1,inactive
14,C[C@@H]1CN([C@H](C)CO)C(=O)c2cc(NC(=O)Nc3ccc(C(F)(F)F)cc3)ccc2O[C@H]1CN(C)C(=O)Nc1cccc2ccccc12,inactive
15,CC(/C=C/C(=O)NO)=C\c1ccccc1OCc1cn(CCNC(=O)[C@@H](NS(=O)(=O)c2ccc(C)cc2)C(C)C)nn1,inactive
16,C[C@H]1CN([C@@H](C)CO)C(=O)Cc2cc(NC(=O)Nc3ccc(C(F)(F)F)cc3)ccc2O[C@H]1CN(C)C(=O)NC1CCCCC1,inactive
17,C[C@H](CO)N1C[C@H](C)[C@@H](CN(C)S(=O)(=O)c2cn(C)cn2)Oc2ccc(NC(=O)C3CCCCC3)cc2CC1=O,inactive
18,C[C@H](CO)N1C[C@H](C)[C@@H](CN(C)Cc2ccc(C(F)(F)F)cc2)Oc2c(NS(=O)(=O)c3ccc(Cl)cc3)cccc2C1=O,inactive

row,Structure (SMILES),cytotoxicity call
1,Nc1nc(=O)c2c(CCc3ccc(C(=O)NC(CCC(=O)[O-])C(=O)[O-])cc3)c[nH]c2[nH]1.[Na+].[Na+] (stereo unspecified),inactive
2,Cc1noc(C)c1NC(=O)Nc1ccc2c(c1)C(=O)N([C@@H](C)CO)C[C@H](C)[C@H](CN(C)Cc1ccc3c(c1)OCO3)OCCCC[C@H](C)O2,inactive
3,Cc1noc(C)c1S(=O)(=O)N(C)C[C@H]1Oc2ccc(NC(=O)Cn3cnnn3)cc2C(=O)N([C@H](C)CO)C[C@H]1C,active
4,C[C@@H]1CN([C@H](C)CO)C(=O)c2cc(NC(=O)Cc3cn(C)c4ccccc34)ccc2O[C@H]1CN(C)C(=O)Nc1ccc(C(F)(F)F)cc1,inactive
5,COc1ccc(NC(=O)Nc2cccc3c2O[C@@H](CN(C)CC2CCCCC2)[C@H](C)CN([C@@H](C)CO)C3=O)cc1,inactive
6,O=C1CN(S(=O)(=O)Cc2ccccc2)C[C@H]2[C@H](c3ccc(C#Cc4cccc(F)c4)cc3)[C@@H](CO)N12,inactive
7,COc1ccc(S(=O)(=O)N(C)C[C@@H]2Oc3ccc(NC(=O)CCCN(C)C)cc3CC(=O)N([C@@H](C)CO)C[C@@H]2C)cc1,inactive
8,C[C@@H]1CCCCO[C@@H](CN(C)C(=O)NC2CCCCC2)[C@H](C)CN([C@H](C)CO)C(=O)c2cc(NC(=O)Cc3ccccc3)ccc2O1,inactive
9,CC(C)(C)c1cc(NC(=O)Nc2ccc(-c3cn4c(n3)sc3cc(OCCN5CCOCC5)ccc34)cc2)no1,active
10,C[C@H]1CN([C@@H](C)CO)C(=O)Cc2cc(NC(=O)C3CCCCC3)ccc2O[C@@H]1CN(C)Cc1ccc(C(F)(F)F)cc1,inactive
11,CCOC(=O)[C@H]1C/C=C/C[C@H](C(=O)OCC)C(=O)O[C@H]2[C@@H](OC)O[C@H](CO)[C@@H](OC(=O)Nc3ccccc3)[C@@H]2OC1=O,inactive
12,C[C@H](CO)N1C[C@H](C)[C@@H](CN(C)Cc2ccc(Cl)c(Cl)c2)OCCCC[C@H](C)Oc2ccc(NC(=O)c3ccccc3)cc2C1=O,inactive
13,C[C@@H]1CN([C@H](C)CO)S(=O)(=O)c2ccc(C#CC3(O)CCCC3)cc2O[C@H]1CN(C)C(=O)c1ccncc1,inactive
14,C[C@@H]1CCCCO[C@H](CN(C)S(=O)(=O)c2ccccc2)[C@@H](C)CN([C@@H](C)CO)C(=O)c2cc(NC(=O)C3CCCCC3)ccc2O1,inactive
15,C[C@H]1CN([C@@H](C)CO)C(=O)c2cc(NS(=O)(=O)c3ccccc3)ccc2O[C@@H]1CN(C)Cc1ccc(Cl)c(Cl)c1,inactive
16,C[C@@H]1CN([C@H](C)CO)C(=O)c2cc(NC(=O)Nc3ccc(C(F)(F)F)cc3)ccc2O[C@@H](C)CCCCO[C@@H]1CN(C)C(=O)c1ccccc1,active
17,COc1ccc([Si](C)(C)[C@H]2[C@H](CCO)O[C@@]3(C(=O)N(Cc4ccc(N(C=O)c5ccccc5)cc4)c4ccccc43)[C@@H]2C)cc1,inactive
18,C[C@@H]1CCCCO[C@H](CN(C)Cc2ccc(C(F)(F)F)cc2)[C@@H](C)CN([C@H](C)CO)C(=O)c2cc(NC(=O)Nc3ccccc3)ccc2O1,inactive
